Experimental findings from PubChem BioAssay (NCI) are described below.

Holding throughout (assay): NCI-60 one-dose screen, 48 h (100 = growth as untreated, 0 = no growth, -100 = all killed)
Conditions in all cases: 10 µM unless noted

Experiment [1] has as its system HT29 colon.
Experiment [2] deals with SNB-75 CNS.
Experiment [3] concerns SNB-19 CNS.
The test system of experiment [4] is U251 CNS.
In experiment [5] the test system is PC-3 prostate.
Experiment [6] deals with SK-MEL-5 melanoma.
Experiment [7] relates to UACC-62 melanoma.
Experiment [8] deals with LOX IMVI melanoma.
Experiment [9] deals with SK-MEL-28 melanoma.
Experiment [10] has as its system SK-MEL-2 melanoma.

This is part of a sample that, as a whole, favours compounds with a hit. Of some 83,000 tested, about 20% had one in any assay.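 In brief: 96-well plates, 48 h treatment, single concentration, percent growth endpoint.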 A number with no mark means an inactive call. Calls of active or inactive are those of the source. How the source made its calls: active means growth percent below 10; inactive means the rest.

Consider `CCCCCCOc1ccc(/C=N/NC(N)=S)cc1`, for which the growth was 38.7% in experiment [1]; 58.9% in experiment [2]; 80.1% in experiment [3]; 58.4% in experiment [4]; 49.4% in [5]; 53.6% in [6]. In addition, the growth in experiment [7] was 44.6%; in experiment [8], 55.6%; in experiment [9], 76.1%; in experiment [10] it was 69.6%.

On to `Cn1cc(-c2nc(-c3c[nH]c4ncc(F)cc34)cs2)c2cccnc21`, for which the growth in [1] was 112%; in experiment [2], 101%; in experiment [3], 108%; in experiment [4], 98.6%; in [5] it was 104%; in [6], 97.9%. Moreover, the growth was 89.1% in [7], 98% in experiment [8], 111% in experiment [9] and 120% in [10].

For the molecule `CCOC(=O)C(C(C)=O)c1nc2sc3cc(Cl)ccc3n2c(=N)c1C#N` (stereo not given), the growth in experiment [1] is 52.8%; in experiment [2] it was 34.5%; in experiment [3], 89.6%; in experiment [4], 86.2%; in experiment [5], 72.5%; in experiment [6] it was 73.9%. The growth in experiment [7] was 67.8%; in experiment [8], 97.2%; in experiment [9] it was 69.8%; in experiment [10], 74.1%.

For `COc1ccc(-c2nnc(COc3ccc(NC(=O)Nc4cc(C(F)(F)F)cc(C(F)(F)F)c4)cc3F)o2)cc1`, the growth was 2.11% (active) in [1]; 16.7% in [2]; 14.4% in experiment [3]; 0.294% (active) in experiment [4]; -12.8% (active) in [5]; -21.4% (active) in experiment [6]. Also, the growth in experiment [7] was 16.4%; in [8], -15% (active); in experiment [9], 16.6%; in [10] it was -32.9% (active).

As for `Cc1cc(O)c2c(c1)C[C@H]1[C@@H]3CC[C@H]4CC(=O)CC[C@]4(C)[C@H]3CC(=O)[C@]21C`, the growth in experiment [1] was 67.6%; in experiment [2], 98.4%; in [3], 94.5%; in [4], 81.6%; in [5] it was 80.9%; in experiment [6], 73.3%. The growth in experiment [7] was 57.4%; in [8] it was 85.1%; in experiment [9], 101%; in experiment [10], 83.3%.

`CN(C)c1ccc(/C=C\c2ccnc3ccccc23)cc1`: the growth in experiment [1] is 51.7%; in [2] it was 40.9%; in [3], 79.9%; in [4] it was 73.9%; in experiment [5] it was 67.3%; in [6], 65.2%. In addition, the growth in experiment [7] was 72.8%; in experiment [8] it was 72.7%; in experiment [9], 88.7%; in experiment [10], 18.7%.

For `O=C1Cc2cc(CCN3CCN(CCOCCO)CC3)c(Cl)cc2N1Cc1ccc(-c2ccccc2-c2nn[nH]n2)cc1`, the growth in [1] was 94.2%; in [2], 82.6%; in experiment [3], 90.5%; in [4] it was 94.1%; in experiment [5] it was 56.1%; in experiment [6], 100%. Moreover, the growth is 74.9% in experiment [7], 89.7% in experiment [8], 101% in experiment [9] and 81.1% in experiment [10].

For the molecule `CO[C@H]1/C=C/O[C@@]2(C)Oc3c(C)c(O)c4c(O)c(c(/C=N/N5C(C)CN(Cc6ccccc6)CC5C)c(O)c4c3C2=O)NC(=O)/C(C)=C\C=C\[C@H](C)[C@H](O)[C@@H](C)[C@@H](O)[C@@H](C)[C@H](OC(C)=O)[C@@H]1C` (stereo not given in full), the growth was 87.6% in experiment [1]; 127% in experiment [2]; 97.8% in experiment [3]; 56.9% in [4]; -19.5% (active) in experiment [5]; 67.4% in experiment [6]. The growth in experiment [7] was 72.8%; in [8], 76%; in [9], 94.2%; in experiment [10], -39.4% (active).

On to `C[n+]1ccc(Nc2ccc(NC(=O)c3ccc(Nc4cc[n+](C)c5ccc(N)cc45)cc3)cc2)cc1`, for which the growth was 96.9% in experiment [1]; 97.2% in experiment [2]; 100% in [3]; 92% in [4]; 90.1% in experiment [5]; 90.4% in experiment [6]. The growth in experiment [7] was 89.2%; in experiment [8] it was 103%; in experiment [9] it was 116%; in experiment [10], 71.5%.

On to `Cc1ccc(C(=O)Nc2ccc(Cl)cc2C(=O)NCc2ccccc2)cc1`, for which the growth in experiment [1] is 23.3%; in experiment [2], 67.3%; in experiment [3] it was 92.8%; in experiment [4] it was 81.5%; in [5], 76.6%; in experiment [6], 78.4%. In addition, the growth in [7] was 70.7%; in experiment [8], 79.2%; in [9] it was 83.7%; in [10] it was 51.7%.

Consider `NC(=O)SCC(=O)Nc1ccccc1-c1ccccc1`, for which the growth in experiment [1] is 87.2%; in experiment [2], 138%; in experiment [3] it was 89.5%; in experiment [4], 92.9%; in experiment [5] it was 90.2%; in experiment [6], 111%. Moreover, the growth in experiment [7] is 81.5%; in [8] it was 90.6%; in experiment [9], 116%; in experiment [10], 88.9%.

In the case of `Cn1cc(-c2csc(-c3cn(C)c4ncccc34)n2)c2cc(F)cnc21`, the growth in [1] is 69.8%; in experiment [2], 75.2%; in experiment [3], 83.3%; in experiment [4] it was 82.4%; in experiment [5] it was 65%; in experiment [6] it was 60.6%. The growth in experiment [7] was 65.3%; in [8], 72.4%; in [9], 83.8%; in experiment [10], 98.7%.

Consider `NNC(=O)NO`, for which the growth in experiment [1] is 96%; in experiment [2], 85.9%; in experiment [3] it was 108%; in [4] it was 104%; in experiment [5], 101%; in [6], 105%. Also, the growth in [7] is 106%; in experiment [8], 97.7%; in experiment [9], 107%; in [10], 91.1%.

As to `CC/C(=C\c1ccc(N(C)C)cc1)c1ccncc1`, the growth in [1] was 14.6%; in experiment [2], 39.2%; in experiment [3] it was 64.5%; in [4], 29.3%; in experiment [5], 65.4%; in experiment [6], 32.5%. The growth was 44% in experiment [7], 41.5% in experiment [8], 65.4% in experiment [9] and 49.9% in experiment [10].
